Among all 330,000 compounds or so, about 5,800 (1.8%) were called active. This excerpt belongs to a sample that is enriched for actives. Values without a mark were called inactive.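 The calls were made as follows: active = inhibition above about 50% at the single tested dose (limit read from the data); inactive = the rest.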

For the test, the target named is Sentrin-specific protease 6 (Homo sapiens) (UniProt Q9GZR1). Description: inhibition of human SENP6 catalytic domain – biochemical, luminescence, uHTS, primary screen (AID 2599).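 Also: plate controls were DMSO wells with enzyme for no effect and DMSO wells lacking enzyme for full effect.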 The note with it: Recombinant SENP6 catalytic domain, aminoluciferin luminescence; at 10 µM; stronger effect = higher value.
Sequence of Sentrin-specific protease 6 (Homo sapiens) (Q9GZR1 628-1112 limits assumed): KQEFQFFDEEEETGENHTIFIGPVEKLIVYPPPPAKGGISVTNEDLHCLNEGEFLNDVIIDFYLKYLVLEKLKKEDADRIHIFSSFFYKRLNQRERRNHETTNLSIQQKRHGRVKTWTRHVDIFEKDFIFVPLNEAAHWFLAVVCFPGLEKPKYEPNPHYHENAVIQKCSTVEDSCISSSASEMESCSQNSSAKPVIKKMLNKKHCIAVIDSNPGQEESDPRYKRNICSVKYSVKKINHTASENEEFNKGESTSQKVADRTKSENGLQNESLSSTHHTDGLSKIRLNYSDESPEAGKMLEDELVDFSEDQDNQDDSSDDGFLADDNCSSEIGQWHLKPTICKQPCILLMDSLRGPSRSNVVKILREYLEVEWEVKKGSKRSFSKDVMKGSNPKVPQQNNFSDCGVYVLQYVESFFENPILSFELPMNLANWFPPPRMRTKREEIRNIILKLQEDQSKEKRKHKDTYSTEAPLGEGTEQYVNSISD
Take `CCN(CC)S(=O)(=O)c1ccc(C)c(NC(=O)COc2ccc(Br)cc2Cl)c1`: the inhibition – broadly, the drop in the measured response relative to a control, in per cent – is 9.17%. Next, `Cc1ccc(C)c(S(=O)(=O)N2CCN(C(=O)Nc3ccccc3)CC2)c1`: -12.7%. Under `CC1=CC(=C(C#N)c2nc3ccccc3s2)C=C(C)N1c1ccc(F)cc1F` stands 63.9% (active).

Consider `CCOC(=O)C(CC)Sc1ncnc2c1nnn2-c1ccc(F)cc1` (stereo not drawn), for which the inhibition was -3.73%. Next, `COC(=O)c1ccc(S(=O)(=O)N2CCc3ccccc3C2)cc1`: -14.9%; `COc1ccc(C(=O)Nc2ccc(F)cc2F)cc1`: 76.1% (active). Turning to `C=CCn1c(C)cc(C2=NNC(=NCC)SC2)c1C`, the inhibition is 92.9% (active). With `Cc1ccc(C(=O)NNC2=Nc3cc([N+](=O)[O-])ccc3OC2)cc1`, the inhibition was -18.4%. Next, `COc1ccc(C(=O)C2CCCN(C(=O)c3cc(C)on3)C2)cc1F` (stereo not drawn): 4.97%; `CCc1ccc(C(=O)OCC(=O)NCC(F)(F)F)cc1`: -1.8%; `O=C(Cc1ccc(S(=O)(=O)N2CCOCC2)s1)NCCC(c1ccccc1)c1ccccc1`: -9.6%. Next, `c1c2c(cc3sc(N4CCCCC4)nc13)OCCO2`: 7.27%; `Cc1ccnc(Nc2nc3ccccc3s2)n1`: 78.6% (active). For `Cc1ccc(NC(=O)CSc2nc(=O)n(CCN(C)C)c3c2CCCC3)c(C)c1`, the inhibition is -3.87%. As for `CC(C)C(=O)NCc1cc(-c2ccc(Cl)cc2)no1`, the inhibition is -26.7%. With `Cc1cc(NC(=O)CN2C(=O)NC(CC(C)C)C2=O)no1` (stereo not drawn), the inhibition is -8.76%.

`C/C(=C\c1ccco1)C1Nc2cccc3cccc(c23)N1`: the inhibition is -84.6%. Next, `C=CCOc1ccc(C2/C(=C(\O)c3c(C)[nH]c(C(=O)OC)c3C)C(=O)C(=O)N2CCN(C)C)cc1` (stereo not drawn): 9.74%; `CCCCCCc1cc2cc(-c3nnc(-c4ccccc4)o3)c(=O)oc2cc1O`: -12.7%; `CCCc1ccc(OCCNC(=O)c2ccccc2Br)cc1`: 14.6%.

For the molecule `O=C(OCC(=O)N1CCN(c2ccccc2)CC1)c1ccc([N+](=O)[O-])s1`, the inhibition was 49.4%. Turning to `CCc1ccc(NC(=O)CN2C(=O)CSC2=O)cc1`, the inhibition is 3.31%. `CCN(CC)CCOCCOc1ccc(Cl)c2ccccc12`: the inhibition was -6.66%.

Turning to `COc1ccc(NC(=O)C2CCCN(S(=O)(=O)c3cccc4cccnc34)C2)cc1` (stereo not drawn), the inhibition is -2.53%.

Regarding `CCCCSc1nnc(-c2ccc(C)cc2)o1`, the inhibition is 50.8% (active).

In the case of `COc1ccc(C2=NOC3(CC(=O)N(c4ccc(Cl)cc4)C3=O)C2)c(OC)c1` (stereo not drawn), the inhibition was -7.66%.

Turning to `CCc1cc(C(=O)Nc2nnc(C3CC3)s2)sc1C`, the inhibition is -7.34%.

In the case of `CC(C)Cc1cc(C(=O)NCCc2ccccc2)no1`, the inhibition was 13%.

For the origin of these results see PubChem BioAssay AID2599 (Sanford-Burnham Center for Chemical Genomics, 2010).
